Usually inhibition stands for the drop in the measured response relative to a control, in per cent.

Screen size: about 190,000 compounds; about 45 (0.02%) were called active. The list is a sample of the results. A number with no mark means an inactive call. Rule as the data show it: active = inhibition above about 40%.

The results in this text go back to PubChem BioAssay AID952 (NMMLSC, 2007).

Chain of Bcl-2-like protein 2 (Homo sapiens) (Q92843 whole entry, looked up): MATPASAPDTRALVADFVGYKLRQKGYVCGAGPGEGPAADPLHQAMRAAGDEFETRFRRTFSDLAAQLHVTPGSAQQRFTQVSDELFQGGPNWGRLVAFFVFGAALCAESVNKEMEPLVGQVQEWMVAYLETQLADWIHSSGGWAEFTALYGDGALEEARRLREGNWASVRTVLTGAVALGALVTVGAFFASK

The assay concerns the target Bcl-2-like protein 2 (Homo sapiens) (UniProt Q92843). The experiment in a line: inhibitors of Bim binding to Bcl-W, primary screen, biochemical, multiplexed, bead-based flow cytometry (AID 952).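 Also: 0% = bound tracer without compound and 100% = peptide blocker; higher means less fluorescent Bim peptide bound to Bcl-W beads.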 Conditions: Bim peptide-Bcl-W binding, at 10 µM, stronger effect = higher value.
For the molecule `CCOC(=O)NN1C(=O)c2ccccc2NC1c1cccc(O)c1` (centres undefined), the inhibition is 0%.

On to `CCOC(=O)c1c(/N=C/C2C(=O)CC(C)(C)CC2=O)sc(C)c1C`, for which the inhibition is 2%. `COc1ccc(Cl)cc1C(=O)NNC(=S)NC1CCCC1`: the inhibition is 1%. For the molecule `Cc1cc(N2CCOCC2)nc(-c2ccc(Br)cc2)n1`, the inhibition was -3%. Turning to `OCC(O)CN(c1ccccc1)c1ccccc1` (centres undefined), the inhibition is -1%. For `O=C(CNC1CCCCC1)NCC1(c2ccccc2)CCCC1`, the inhibition is 0%. Consider `COCCn1c(Cc2cccn2C)nnc1SCC(=O)Nc1nccs1`, for which the inhibition was 2%. In the case of `COc1cc(CNC2CCCC2)c(Br)cc1OCc1ccccc1`, the inhibition was -3%. For the molecule `O=C(NCCN1CCOCC1)c1cc(Sc2cccc(Cl)c2)nc2ccccc12`, the inhibition was -3%.

On to `CCN1CCN(CC(=O)c2cc(OC)c(OC)c(OC)c2)CC1`, for which the inhibition is -1%. Take `O=C(Cc1ccc(F)cc1)N1CCN=C1SCc1cccc([N+](=O)[O-])c1`: the inhibition is -1%.

Turning to `CCN(CC)CCNS(=O)(=O)c1ccc(/C=C/C(=O)O)cc1`, the inhibition is -2%. Take `C=CCc1ccc(OCC(O)CN2CCN(Cc3ccccc3)CC2)c(OC)c1` (centres undefined): the inhibition was -2%. As to `Cn1c(N)c(C(=O)COC(=O)c2cnc(Cl)c(Cl)c2)c(=O)n(C)c1=O`, the inhibition was 0%. The figure for `Cc1ccc(NC(=O)CSc2nnc(CNC(=O)c3ccccc3F)o2)cc1` is 2%; for `O=[N+]([O-])c1ccc(N2CCNCC2)cc1NCc1cccnc1` it is 0%; for `CCOC(=O)c1cc(-c2ccc(F)cc2)n(CC(=O)NCc2ccccn2)c1C` it is 0%. For the molecule `CCOC(=O)N1CCN(CCC(=O)Nc2cc(OC)ccc2OC)CC1`, the inhibition was 1%. With `C=CCNC(=O)COC(=O)c1ccccc1C(=O)N(C)C1CCCCC1`, the inhibition is 0%.

In the case of `COc1ccccc1N1CCN(C(=O)C(=O)N/N=C/c2ccccc2F)CC1`, the inhibition was -3%.

As for `COc1ccc(C(=O)CSc2nc(C)cc(C)n2)cc1[N+](=O)[O-]`, the inhibition is -1%. In the case of `CC(C)Oc1ccc(Cc2n[nH]c(=S)n2Cc2ccccc2)cc1Cl`, the inhibition is -7%. As to `CC1CCCN(CC(O)COCc2ccccc2)C1` (centres undefined), the inhibition is 1%. Regarding `CCCC(NC(=O)c1ccco1)c1nc2ccccc2[nH]1` (centres undefined), the inhibition was -5%. In the case of `C=CCn1c(SCc2cccc(F)c2)nc2cc(C(=O)N3CCC(C(N)=O)CC3)ccc2c1=O`, the inhibition was -2%. As for `CN(CCOc1ccccc1)Cc1nc2cc(Cl)ccc2c(=O)[nH]1`, the inhibition is 0%. With `CC1CC(C)CN(S(=O)(=O)c2ccc(C(=O)NN3CCOCC3)cc2)C1` (centres undefined), the inhibition was 1%. Consider `COc1ccc2c(c1)C(SCC(=O)NCc1ccccc1)CC(C)(C)O2` (centres undefined), for which the inhibition was -4%.

With `COC(=O)CCNC(=O)c1ccc2[nH]c(C)c(C)c2c1`, the inhibition was 1%. In the case of `Cc1ccc(NC(=O)CSc2nnc(COc3ccccc3C)o2)cc1`, the inhibition is -1%. `COC(=O)CC(=O)N1CCN(c2ccc(Cl)c(Cl)c2)CC1`: the inhibition was 4%. On to `CSCc1ccc(C(=O)Nc2cc(C)cc(C)c2)cc1`, for which the inhibition is -5%. As to `CCN1CCN(CC(=O)Nc2sc3c(c2C#N)CCC3)CC1`, the inhibition was 3%. For the molecule `CCOc1cnc(C(=O)NNC(=O)c2ccccc2Br)o1`, the inhibition is 0%.

As to `COc1ccc(-c2csc(NC(=O)COC(=O)c3ccc(Br)o3)n2)cc1`, the inhibition is -1%. The value for `O=C(CCSc1ccccc1)N1CCN(c2ccccc2F)CC1` was -2%; that for `O=C(CCCc1ccccc1)NCc1ccccc1` was -1%; that for `COc1cc(/C=C/C2=CC(C)(C)NC(=S)N2)cc(OC)c1OC` was 0%. Regarding `CCCCN(CC)C(=O)c1ccccc1Oc1ccccc1`, the inhibition is -2%.
